# Reference: ChEMBL document CHEMBL2218924, “A broad activity screen in support of a chemogenomic map for kinase signalling research and drug discovery” (Biochem J, 2013)
# Target: T1, Testis-specific serine/threonine-protein kinase 2 (Homo sapiens) (UniProt Q96PF2)
# T1 sequence (whole entry): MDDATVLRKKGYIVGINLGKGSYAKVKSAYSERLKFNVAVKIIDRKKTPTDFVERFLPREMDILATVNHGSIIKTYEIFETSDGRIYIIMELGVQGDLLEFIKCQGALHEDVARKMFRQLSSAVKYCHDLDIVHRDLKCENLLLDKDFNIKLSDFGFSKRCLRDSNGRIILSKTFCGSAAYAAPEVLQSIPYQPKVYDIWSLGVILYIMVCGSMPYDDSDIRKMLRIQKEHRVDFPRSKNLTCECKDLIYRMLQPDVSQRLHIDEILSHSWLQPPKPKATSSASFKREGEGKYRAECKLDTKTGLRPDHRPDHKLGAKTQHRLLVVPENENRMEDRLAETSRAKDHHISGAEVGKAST
# Details: at 1 µM
row,Structure (SMILES),residual activity [%]
1,Cn1cc(/C=C2\C(=O)Nc3ccc(S(N)(=O)=O)cc32)c2ccccc21,72
2,O=C1NC(=O)C(c2cn(CCCO)c3ncccc23)=C1c1cnccn1,59
3,COc1ccc(Cl)cc1NC(=O)Nc1cc(C)nc2ccccc12,100
4,N#CC(C#N)=C(N)/C(C#N)=C/c1ccc(O)cc1,85
5,NC(=O)c1ccc2[nH]c(-c3ccc(Oc4ccc(Cl)cc4)cc3)nc2c1,98
6,Nc1n[nH]c2nc3ccccc3nc12,95
7,O=C1Nc2ccc(Cl)cc2/C1=C/c1cc(Cl)c(O)c(Cl)c1,76
8,Cc1cc2ncc(-c3ccccc3)nc2cc1C,91
9,O=C1NC(=O)/C(=C\c2ccc3nccnc3c2)S1,90
10,O=c1cc(N2CCOCC2)oc2c1ccc1ccccc12,95
11,CCCC(=O)Oc1ccc2[nH]c(C(=O)c3cc4ccccc4[nH]3)cc2c1,96
12,Cc1ccc(NC2=CC(=O)c3sc(C)nc3C2=O)cc1,93
13,Cn1cnc2cc3c(Nc4cccc(Br)c4)ncnc3cc21,100
14,O=[N+]([O-])c1ccc(-c2nc(-c3ccc(F)cc3)c(-c3ccncc3)[nH]2)cc1,100
15,COc1ccc2c(c1)c(C1=C(c3c[nH]c4ccccc34)C(=O)NC1=O)cn2CCCN(C)C,81
16,CC(C)c1nn(-c2c(Cl)cccc2Cl)c2nc(Cc3ccc(OCCO)cc3)[nH]c(=O)c12,93
17,COc1cc2nccc(Oc3ccc(NC(=S)NC(=O)c4ccccc4C)cc3)c2cc1OC,94
18,COc1ccc(OC)c2c(=S)c3ccccc3[nH]c12,106
19,O=C(Nc1cccc(Nc2nccc(Nc3cccc(C(F)(F)F)c3)n2)c1)C1CC1,86
20,CN(C)c1ccc(/C=C2\C(=O)Nc3ccccc32)cc1,92
